LASV entry inh – blocks Lassa virus binding to or entry into cells; Lassa virus pseudotype entry inhibition, cell reporter; AID 540256; Potency, µM (doses to about 37.9 µM), for the others: at the top dose activity change, negative = inhibition, most hits filed as inhibitors; 300,000 tested, 1.2% active; calls by dose curve; tested in HEK293 cells; also: potency is read from the fitted curve at half-maximal effect; % is scaled to controls: 0 for no effect and ±100 for the full control effect; nearly all actives have a fitted effect of over 50% in size
Marburg entry inh – inhibitors of Marburg virus binding or cell entry | Marburg virus pseudotyped entry inhibition, cell reporter | Potency, µM (series often up to 37.8 µM), without a hit: at the top dose activity change, negative = inhibition, hits mostly inhibitors | 300,000 tested, 1.8% active; calls by dose curve; tested in HEK293 cells; also: potency is read from the fitted curve at half-maximal effect; % is scaled to controls: 0 for no effect and ±100 for the full control effect
FMDV inh – foot and mouth disease virus antiviral activity; 410,000 tested, 1.2% active; Potency, µM (doses to about 57.9 µM), inactives show at the top dose activity change, negative = inhibition, usual class: inhibitors; FMDV antiviral cell-based qHTS; calls by dose curve; tested in HEK293T cells; also: read-out not given here; potency is read from the fitted curve at half-maximal effect; % is scaled to controls: 0 for no effect and ±100 for the full control effect; nearly all actives have a fitted effect of over 45% in size
HCV inh – blocks hepatitis C virus; 340,000 tested, 3.4% active; AID 651820; Potency, µM (doses to about 41.8 µM), for the others: top-dose activity change, negative = inhibition, most hits filed as inhibitors; Huh7.5.1 HCVcc-Cre infection, luciferase reporter, 44 h; also: potency is read from the fitted curve at half-maximal effect; % is scaled to controls: 0 for no effect and ±100 for the full control effect
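Antiviral activity was scored by luciferase reporter output from cells infected with HCVcc-Cre (~0.5 moi) in presence of compound, 44 h infection period, cells seeded 1,000/well 4 h prior.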
HCMV inh – human cytomegalovirus inhibition | HFF cells, HCMV-luciferase reporter, 72 h; active compounds read low | activity change, negative = inhibition, % at 57.5 µM | 410,000 tested, 4.5% active; in the data active = activity change below about -60%; inconclusive = no clear call, values can overlap the other calls; inactive = above about -39%; also: % is scaled to controls: 0 for no effect and ±100 for the full control effect
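Inhibition of viral replication was scored as loss of reporter luminescence in HFFs infected with HCMV-luciferase (MOI 1 PFU/cell) for 72 h; compounds tested at 2 doses, normalized to buffer and Salinomycin controls.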
HCV inh confirm – HCV inhibition, cherry-pick confirmation. shares compounds with HCV inh. HCVcc-Cre infectious virus cell assay, luciferase, inhibition. Potency, µM (titrated, usually from 41.8 µM), for the others: at the highest dose activity, negative = inhibition, usual class: inhibitors. 640 tested, 78% active; also: potency is read from the fitted curve at half-maximal effect; nearly all actives have a fitted effect of over 80% in size
HCV cytotox – counter-screen for HCV inhibitors: host cell cytotoxicity. Potency, µM (series often up to 41.8 µM), inactives show at the top dose activity change, negative = cytotoxicity, most hits filed as inhibitors. AID 720576. shares compounds with HCV inh. 640 tested, 22% active. HCV host cell line cytotoxicity counterscreen;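 also: potency is read from the fitted curve at half-maximal effect; 44 h compound exposure; % is scaled to controls: 0 for no effect and ±100 for the full control effect; nearly all actives have a fitted effect of over 55% in size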
* hit, by the source's call; ? = inconclusive; / = no result shown; [ ] = remark or other dose. The list is not random: actives were taken first. Their share in the collection is about 7.9%. Unless noted, calls follow the shape of the dose curve; as a rule, active = well fitted curve in the direction sought with a large enough effect; inconclusive = small, poorly fitted or top-dose-only effect, or another doubt; inactive = no such curve, though single readings can be large; an effect the other way counts as inactive or inconclusive.

SMILES	LASV entry inh	Marburg entry inh	FMDV inh	HCV inh	HCMV inh	HCV inh confirm	HCV cytotox
CCC(CO)Oc1cc(NC(=O)c2ccc(C)cc2)c2ncn(C(C)C)c2c1 (stereo unspecified)	/	/	-10%	?	-7	?	17%
CCOc1cc(/C=C2/SC(=S)NC2=O)ccc1OC(=O)c1ccco1	11%	0%[46.1 µM]	4%	3.5µM*	0	-15%	-10%
CCN1CCN(c2cc(C)c3cc(NC(=O)/C=C/c4ccc(C)cc4)ccc3n2)CC1	22%[46.1 µM]	?	-7%	/	-21	/	/
Cc1cccc(NS(=O)(=O)c2cc(C(=O)OCC(=O)Nc3cc(C)on3)ccc2C)c1	?	?	33%	-8%	69	/	/
COc1ccc(-c2c(C(=O)c3ccccc3)[nH]c(N)c2C(=O)c2ccc(Br)cc2)cc1OC	/	/	-26%	/	3	/	/
CCOc1ccc(CCNS(=O)(=O)c2cnc[nH]2)cc1OCC	2%	4%	3%	6.3µM*	-19	?	-9%
c1ccc(Nc2nc(-c3ccncc3)nc3ccccc23)cc1	-8%	?	?	?	38	5µM*	-95%
CCCCCCCCOc1ccc(C2CC(=O)NC2=O)cc1 (stereo unspecified)	/	/	-7%	25%	20	/	/
COc1cc2c(cc1OC)C(Nn1cnnc1)=NC1(CCCC1)C2	?	15%[46.1 µM]	-7%	7%	14	/	/
Cc1ccccc1NC(=O)COC(=O)c1ccc(CSc2ccc(Cl)cc2)cc1	?	-1%	23%	20%	55	/	/
O=C1C(=NO)C(c2ccccc2)Oc2ccccc21 (stereo unspecified)	7%[46.1 µM]	-4%[46.1 µM]	-14%	-20%	-34	/	/
CCc1ccc2c(CN(C)Cc3ccccc3OC)cc(=O)oc2c1	?	?	10%	-22%	5	/	/
c1ccc2c(N3CCCCCC3)nc(-c3ccncc3)nc2c1	12%	?	?	8.9µM*	?	0.01µM*	18%

From PubChem
